Calls of active or inactive are those of the source. No rule for the calls is given here.
Molecular target: Pantothenate synthetase (Mycobacterium tuberculosis (strain ATCC 25618 / H37Rv)) (UniProt P9WIL5)
Assay: Coupled enzyme confirmation of inhibitors against recombinant Mtb PanC (AID 375);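 also: 0% = full reaction with vehicle and 100% = no enzyme background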
Conditions: coupled enzyme assay; at 10 µM, hits give high values

Pantothenate synthetase (Mycobacterium tuberculosis (strain ATCC 25618 / H37Rv)), sequence (P9WIL5 whole entry, looked up): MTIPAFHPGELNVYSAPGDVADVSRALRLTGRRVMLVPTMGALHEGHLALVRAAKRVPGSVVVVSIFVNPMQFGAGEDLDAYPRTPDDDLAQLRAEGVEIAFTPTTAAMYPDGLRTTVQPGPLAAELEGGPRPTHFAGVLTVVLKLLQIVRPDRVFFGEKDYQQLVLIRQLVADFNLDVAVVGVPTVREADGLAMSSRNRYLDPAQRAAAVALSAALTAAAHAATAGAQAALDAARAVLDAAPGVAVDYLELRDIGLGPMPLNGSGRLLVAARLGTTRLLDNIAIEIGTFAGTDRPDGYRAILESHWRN

Row | SMILES | inhibition
1 | O=C1c2cccnc2C(=O)N1c1cccc(-c2nc3ccccc3o2)c1 | 3% (inactive)
2 | COc1ccc(C2=NOC(C(=O)NCc3ccc(F)cc3)C2)cc1OC (stereo not given) | 0% (inactive)
3 | CCN(CCCCOC(=O)c1ccc(OC)c(OC)c1)C(C)Cc1ccc(OC)cc1 (stereo not given) | 9% (inactive)
4 | COc1ccc(Cn2nnnc2C(c2ccccc2OC)N2CCC(C(N)=O)CC2)cc1 (stereo not given) | 0% (inactive)
5 | O=C(CCn1nc(-c2ccc(Cl)cc2)ccc1=O)N1CCN(c2ccccn2)CC1 | 7% (inactive)
6 | COc1ccccc1CNS(=O)(=O)c1cccc(S(=O)(=O)N2CCOCC2)c1 | 0% (inactive)
7 | CCN1CCN(C(=O)c2oc(=O)c3ccccc3c2-c2ccc(C)cc2)CC1 | 0% (inactive)
8 | CC(=O)Nc1sc2c(c1CN1CCN(c3ccccn3)CC1)CCCC2 | 2% (inactive)
9 | COc1ccc(C2C3=C(CC(C)(C)CC3=O)Oc3ncn4nc(-c5cccnc5)nc4c32)cc1 (stereo not given) | 0% (inactive)
10 | O=C(NC(C(=O)c1ccccc1)n1ccc(=O)[nH]c1=O)c1ccccc1 (stereo not given) | 0% (inactive)
11 | CCCc1cc(C(=O)Nc2sc(C)c(C)c2C(=O)OCC)no1 | 3% (inactive)
12 | CCCCP(=O)(CCCC)c1ccccc1C(=O)O | 3% (inactive)
13 | CCOC(=O)c1sc2nc(SCC(=O)NCc3ccco3)n(Cc3ccccc3)c(=O)c2c1C | 0% (inactive)
14 | CCCCCn1c(=O)[nH]c2cc(C(=O)NCCN3CCOCC3)ccc2c1=O | 1% (inactive)
15 | Cn1c(-c2ccccc2)cc(=O)c2ccccc21 | 0% (inactive)
16 | CCCn1c(=O)[nH]c(=O)c2[nH]cnc21 | 0% (inactive)
17 | CCCCNC(=O)OCCNC(=O)NC | 0% (inactive)
18 | O=C1CC(c2ccc(F)c(Br)c2)C2=C(CCCC2=O)N1 (stereo not given) | 5% (inactive)
19 | O=C(OCc1cc2ccccc2[nH]c1=O)c1ccncc1 | 7% (inactive)
20 | CCn1c(SCC(=O)Nc2ccc3c(c2)OCO3)nnc1-c1ccccc1O | 2% (inactive)

Row | SMILES | inhibition
21 | CC(C)(C)C1=C[C@@H](CO)C[C@@H](CO)C1 | 0% (inactive)
22 | COc1ccccc1-n1cnnc1SCC(=O)c1ccc[nH]1 | 3% (inactive)
23 | Cc1ccc2c(c1)CCCN2C(=O)c1ccc2c(c1)OCO2 | 0% (inactive)
24 | Cc1ccc2[nH]c3c(N4CCOCC4)ncnc3c2c1 | 0% (inactive)
25 | O=C(CSc1nnnn1-c1ccc2c(c1)OCO2)NCc1cccs1 | 0% (inactive)
26 | CC(C)OC(=O)CSc1nnc(-c2ccc(O)cc2)n1Cc1ccccc1 | 0% (inactive)
27 | COc1cc(S(=O)(=O)N2CCC(N3CCCCC3)CC2)ccc1-n1cnnn1 | 3% (inactive)
28 | O=C(NC12CC3CC(CC(C3)C1)C2)N1CCN(C(=O)C2CCCO2)CC1 (stereo not given) | 7% (inactive)
29 | CC(C)C(NC(=O)c1ccco1)C(=O)NCC(c1ccco1)N1CCCCC1 (stereo not given) | 3% (inactive)
30 | Cc1cccc(NC(=O)CC2CCC2)c1 | 0% (inactive)
31 | COc1ccccc1NC(=O)C(O)C(O)C(=O)Nc1ccccc1OC (stereo not given) | 3% (inactive)
32 | C=CCOC(=O)COc1ccc2c(C)c(C)c(=O)oc2c1C | 0% (inactive)
33 | Cc1ccc(-c2nn(C)c(=O)c3ccccc23)cc1S(=O)(=O)N1CCOCC1 | 9% (inactive)
34 | CCCc1n[nH]c2c1/C(=N/O)CC(c1ccccc1)C2 (stereo not given) | 8% (inactive)
35 | COc1ccc(S(=O)(=O)Nc2ccc(S(=O)(=O)N3CCCCC3)cc2)cc1OC | 0% (inactive)
36 | CCCc1c(O)nc(SCC(=O)NCCc2ccc(OC)c(OC)c2)[nH]c1=O | 0% (inactive)
37 | C=CCOC(=O)C1=C(C)NC(=O)NC1c1cn(-c2ccccc2)nc1-c1cccs1 (stereo not given) | 4% (inactive)
38 | O=C(Nc1ccon1)c1cccc(S(=O)(=O)N2CCCC2)c1 | 2% (inactive)
39 | CCOC(=O)N1CCN(C(=O)c2cccn3c(=O)c4sccc4nc23)CC1 | 0% (inactive)
40 | COc1cccc(-c2cc(C(=O)N3CCCCCC3)no2)c1 | 1% (inactive)

— PubChem BioAssay
